Experimental data published in PubChem BioAssay (Tox21).
Values without a mark were called inactive. Active and inactive are the calls of the source. The call rests on the fitted dose curve; in most records, active means well fitted curve in the direction sought with a large enough effect in the repeat runs; inconclusive means weak or mixed curves; inactive means flat fitted curve, though single readings scatter.

Assay: qHTS assay to test for compound auto fluorescence at 535 nm (green) in HEK293 cells (AID 720680)
Conditions: green autofluorescence 485/535 nm; series mostly up to 91.3 µM; fluorescence, % of fluorescein: at the top concentration
Source text: U.S. Tox21 Program National Center for Advancing Translational Sciences [NCATS] NIH Chemical Genomics Center [NCGC] U.S. Environmental Protection Agency [EPA] National Institutes of Environmental Health Sciences [NIEHS] National Toxicology Program [NTP] U.S. Food and Drug Administration [FDA] Tox21 Assay Overview: Compound auto fluorescence often interferes with screening of the compound library against various biological targets and signaling pathways. Some of these compounds may have fluorophoric properties. Such properties may interfere with the assay outputs resulting in false positives and/or negatives. To decrease such complications and ensure the compound activities are relevant in terms of biological response, the Tox21 10K compound library was screened for auto fluorescence. From the fluorophores used as reporter signals in our screening assays, the auto fluorescence equivalencies of compounds against three fluorophores have been evaluated: Triamterene, Fluorescein and Rose Bengal sodium for blue, green and red fluorescence, respectively. The fluorescence intensities were measured using Excitation/Emission wavelengths at 405/460nm, 485/535nm and 540/590nm for blue, green and red labels, respectively. This assay includes the green fluorescence data.
Tox21 Assay Protocol Summary: 2,000 HEK293 cells in 5 uL of culture medium containing 10% dialyzed FBS per well were dispensed into black wall/clear bottom 1536-well plates using a Multidrop Combi Dispenser (Thermo Scientific). The assay plates were incubated for 4-5 hr at 37C to allow cell attachment to the well bottom, followed by the transfer of 23 nL compound or DMSO vehicle by a pintool work station (Kalypsys, San Diego, CA). After the assay plates were incubated overnight at 37C and 5% CO2, fluorescence intensities in the assay plates were measured by an Envision (PerkinElmer, Shelton, CT) plate reader using three labels for measuring blue, green and red fluorescence at […] 460, 535 and 590nm respectively.
On the % scale 0 is the no-effect control and ±100 the full control effect.

| SMILES | fluorescence, % of fluorescein | outcome |
| --- | --- | --- |
| CCOP(=S)(OCC)Oc1nc(Cl)n(C(C)C)n1 | 0.128% | – |
| CCN(CC)c1nc(C)cc(OP(=S)(OC)OC)n1 | 0.0616% | – |
| O=S(=O)(O)C(F)(F)C(F)(F)C(F)(F)C(F)(F)C(F)(F)C(F)(F)F | -0.0003% | – |
| N#CCNCC#N | 0.0897% | – |
| CNC(=O)Oc1ccccc1C1OCCO1 | 0.0383% | – |
| CN/C(=N\[N+](=O)[O-])NCC1CCOC1 (stereo not given) | 0.0395% | – |
| CC(C)CP(=S)(S)CC(C)C | -0.0398% | – |
| Nc1cc2c3c(c1)C(c1ccccc1)=N[C@@H](NC(=O)c1cccnc1)C(=O)N3CC2 | 0.0188% | – |
| CNC(=O)O/N=C(\C)SC | -0.0951% | – |
| O=C(O)C(Br)CBr (stereo not given) | 0.0121% [at 95.7 µM] | – |
| COC(=O)COc1ccc(Cl)cc1Cl | -0.0641% | – |
| CCOC(=O)CP(=O)(OCC)OCC | -0.0079% | – |
| CCC1(c2ccccc2)C(=O)NC(=O)NC1=O | – | inactive |
| CCOP(=O)(N=C1SCCS1)OCC | 0.0227% | – |
| O=C(O)c1cccc(Cl)c1 | -0.0606% | – |
| O=C(CCN1CC1)OCC(CO)(COC(=O)CCN1CC1)COC(=O)CCN1CC1 | 0.0208% | – |
| N#CC(O)c1ccccc1 (stereo not given) | -0.128% | – |
| OCCBr | -0.0274% | – |
| CCS(=O)(=O)C(C)(C)S(=O)(=O)CC | 0.0081% [at 46 µM] | – |
| CC(C)CC(N(C)C)C1(c2ccc(Cl)cc2)CCC1 (stereo not given) | -0.0112% [at 46 µM] | – |

| SMILES | fluorescence, % of fluorescein | outcome |
| --- | --- | --- |
| c1cc2c(c(N3CCNCC3)c1)OCCO2 | -0.0215% [at 46 µM] | – |
| Cc1ncsc1CCCl | 0.0414% [at 46 µM] | – |
| CN1C(=S)CN=C(c2ccccc2)c2cc(Cl)ccc21 | 0.0155% [at 46 µM] | – |
| CCNc1nc(NC(C)C)nc(OC)n1 | -0.0239% | – |
| Cc1nnc2n1-c1sc(CCC(=O)N3CCOCC3)cc1C(c1ccccc1Cl)=NC2 | – | inactive |
| CC(CCc1ccccc1)NC(C)C(O)c1ccc(O)cc1 (stereo not given) | 0.0632% [at 46 µM] | – |
| COc1cc(OC)nc(Sc2cccc(Cl)c2C(=O)O)n1 | -0.0349% | – |
| CC(=O)C(Cl)Cl | -0.0641% [at 95.7 µM] | – |
| OC(Cn1cncn1)(c1ccc(F)cc1)c1ccccc1F (stereo not given) | -0.0957% | – |
| CN1C[C@@H](NS(=O)(=O)N(C)C)C[C@@H]2c3cccc4c3c(cn4C)C[C@H]21 | -0.236% [at 46 µM] | – |
| C=C(C)[C@@H]1CC=C(C=O)CC1 | 0.149% | – |
| [As]#[In] | 0.0226% | – |
| NC1=NC(=O)C(c2ccccc2)O1 (stereo not given) | -0.0029% [at 46 µM] | – |
| CCN(CC)C(=O)[C@@H]1C=C2c3cccc4[nH]cc(c34)C[C@H]2N(C)C1 | – | inactive |
| O=C(Nc1ccccc1)c1ccccc1I | 0.0209% | – |
| CCCSC(=O)N(CCC)CCC | -0.0369% | – |
| CCC/C(=N\OCC)C1=C(O)CC(CC(C)SCC)CC1=O (stereo not given) | 0.061% | – |
| O=C1OC(c2ccc(O)c(S(=O)(=O)O)c2)(c2ccc(O)c(S(=O)(=O)O)c2)c2c(Br)c(Br)c(Br)c(Br)c21 | 0.0756% [at 46 µM] | – |
| O=C1OC(=O)C2C1C1(Cl)C(Cl)=C(Cl)C2(Cl)C1(Cl)Cl (stereo not given) | 0.0165% [at 95.7 µM] | – |
| CC(C)(C)C(=O)C(Oc1ccc(Cl)cc1)n1cncn1 (stereo not given) | -0.0824% | – |
